Records with an inconclusive call do not appear. Where a call stands in place of a potency, no number is given. The source made the active and inactive calls. The call rests on the fitted dose curve; in most records, active means well fitted inhibition curve with a large enough effect in the repeat runs; inconclusive means weak or mixed curves; inactive means no such curve, though single readings can be large or run the other way.
Assay: qHTS assay to identify small molecule antagonists of the thyroid receptor (TR) signaling pathway (AID 743065); further: nearly all actives have a fitted effect of over 55% in size
Conditions: GH3.TRE-Luc, T3-stimulated luciferase inhibition, 23.5 h; series mostly up to 70.3 µM
Text: U.S. Tox21 Program National Center for Advancing Translational Sciences [NCATS] NIH Chemical Genomics Center [NCGC] U.S. Environmental Protection Agency [EPA] National Institutes of Environmental Health Sciences [NIEHS] National Toxicology Program [NTP] U.S. Food and Drug Administration [FDA] Tox21 Assay Overview: Thyroid receptor (TR), a nuclear hormone receptor, plays an important role in development, proliferation, differentiation, metabolism, brain function, and cardiovascular system. […] To profile the Tox21 10K compound library in TR signaling, a cell-based GH3-TRE-Luc assay (GH3.TRE-Luc cell line, developed by the laboratory of Dr. Albertinka J. Murk, Wageningen University) was used to measure the inhibition of TR. GH3 (rat pituitary tumor) cells stably expressing a TR activity sensor consisting of two TR response elements and a luciferase reporter gene.
Tox21 Assay Protocol Summary: GH3.TRE-Luc cells were dispensed at 1500 cells/4 uL/well into 1536-well white solid bottom plates using a Multidrop Combi dispenser (Thermo Fisher Scientific Inc., Waltham, MA). After the assay plates were incubated at 37 C for 4 hours, 23 nL of library compound or DMSO controls was transferred to the assay plates by a pintool station (Kalypsys, San Diego, CA), followed by addition of 1 ul of T3 (1 nM, final concentration in the wells) to stimulate TR transactivation. The assay plates were incubated at 37 C for 23.5 h, and then 1 uL of CellTiter-Fluor reagent (Promega, Madision, WI) of measuring cytotoxicity was added to each well using a Bioraptr Flying Reagent Dispenser (FRD) workstation (Beckman Coulter, Indianapolis, IN, USA). The plates were incubated at 37 C and 5% CO2 for additional 30 min, and fluorescence intensity was measured by a ViewLux plate reader (PerkinElmer, Shelton, CT). For measuring luciferase reporter gene activity, 4 uL of ONE-Glo Luciferase Assay reagent (Promega) was added to each well using a Bioraptr FRD (Beckman Coulter), followed by 30 min incubation at room temperature. The luminescence intensity of plates was recorded by a ViewLux plate reader (PerkinElmer, Shelton, CT).

For `Sc1ccccc1`, which Potency is on record?
The Potency was “inactive”.

For `Cc1cccc(C)c1N`, which Potency is on record?
The Potency was “inactive”.

Which Potency does the source give for `Cc1cccc(N)c1` here?
The Potency was “inactive”.

For `OCc1ccco1`, which Potency is on record?
The Potency was “inactive”.

For `CN(C)C(=O)C(c1ccccc1)c1ccccc1`, which Potency is on record?
The Potency was “inactive”.

With `O=C(O)C1C(C(=O)O)C2(Cl)C(Cl)=C(Cl)C1(Cl)C2(Cl)Cl` (stereo not given) as the molecule, how does the Potency read?
The Potency was “inactive”.

For `C=CC(=O)OCC(CC)CCCC` (stereo not given), which Potency is on record?
The Potency was “inactive”.

With `CC[N+](=O)[O-]` as the molecule, how does the Potency read?
Its Potency is “inactive”.

Which Potency does the source give for `CN(C)CCC#N` here?
Its Potency is “inactive”.

For `Cc1cc(O)ccc1Cl`, which Potency is on record?
The Potency was “inactive”.

For `COc1nc(NC(C)C)nc(NC(C)C)n1`, which Potency is on record?
The Potency was “inactive”.

Which Potency does the source give for `N#CN=C(N)N` here?
The Potency was “inactive”.

For `Clc1cnc(Oc2ccc(Oc3ncc(Cl)cc3Cl)cc2)c(Cl)c1`, which Potency is on record?
The Potency was “inactive”.

With `O=C/C=C/c1ccccc1` as the molecule, how does the Potency read?
Its Potency is “inactive”.

For `COC(C)(C)CCCC(C)C/C=C/C(C)=C/C(=O)OC(C)C` (stereo not given), which Potency is on record?
The Potency was “inactive”.

With `C[C@H]1C(=O)O[C@@H]2CCN3CC=C(COC(=O)[C@](C)(O)[C@]1(C)O)[C@H]23` as the molecule, how does the Potency read?
Its Potency is “inactive”.

With `CC(C)c1cccc(C(C)C)c1O` as the molecule, how does the Potency read?
Its Potency is “inactive”.

With `COS(=O)(=O)OC` as the molecule, how does the Potency read?
Its Potency is “inactive”.

For `O=S(=O)(O)OOS(=O)(=O)O`, which Potency is on record?
The Potency was “inactive”.

For `ClCCOCCCl`, which Potency is on record?
Its Potency is “inactive”.

With `Cc1cccc(N)c1C` as the molecule, how does the Potency read?
The Potency was “inactive”.

With `C=C(C)C(=O)OCC(CC)CCCC` (stereo not given) as the molecule, how does the Potency read?
Its Potency is “inactive”.

Which Potency does the source give for `CC(=O)C1CCOC1=O` (stereo not given) here?
The Potency was “inactive”.

Which Potency does the source give for `O=[N+]([O-])c1ccc(Cl)c(Cl)c1` here?
Its Potency is “inactive”.

Which Potency does the source give for `Nc1cc(Cl)cc(Cl)c1` here?
Its Potency is “inactive”.

With `Nc1ccc([As](=O)(O)O)cc1` as the molecule, how does the Potency read?
The Potency was “inactive”.

With `c1ccc2c(c1)CCCC2` as the molecule, how does the Potency read?
Its Potency is “inactive”.

With `Nc1ncc([N+](=O)[O-])s1` as the molecule, how does the Potency read?
Its Potency is “inactive”.

For `O=C(O)Cc1ccccc1`, which Potency is on record?
The Potency was “inactive”.

For `OCC(O)CCl` (stereo not given), which Potency is on record?
The Potency was “inactive”.

For `C/C=C/c1ccc2c(c1)OCO2`, which Potency is on record?
Its Potency is “inactive”.

With `CCSC(=O)N1CCCCCC1` as the molecule, how does the Potency read?
The Potency was “inactive”.

Which Potency does the source give for `O=C(O)c1cc(Oc2ccc(C(F)(F)F)cc2Cl)ccc1[N+](=O)[O-]` here?
The Potency was “inactive”.

For `Oc1c(Br)cc(Br)cc1Br`, which Potency is on record?
Its Potency is “inactive”.

Which Potency does the source give for `O=C(O)COc1ccccc1` here?
Its Potency is “inactive”.

With `Cc1cc(Cl)ccc1OC(C)C(=O)O` (stereo not given) as the molecule, how does the Potency read?
The Potency was “inactive”.

Which Potency does the source give for `N#Cc1cccc(C#N)c1` here?
Its Potency is “inactive”.

Which Potency does the source give for `CCOP(=S)(OCC)Oc1ccc([N+](=O)[O-])cc1` here?
The Potency was “inactive”.

With `CCOc1ccc(N)cc1` as the molecule, how does the Potency read?
Its Potency is “inactive”.

With `N#Cc1ccccn1` as the molecule, how does the Potency read?
Its Potency is “inactive”.

Reference: PubChem BioAssay (Tox21)
